Laboratory results published in the supplement of paper PMC5662767.
Structures can show the parent of a compound that is named as a salt.

Tested on: Drosophila S2 cl14 SmoIP sensor cells
Test: normalized SmoIP GFP fluorescence (untreated unstimulated = 0%, untreated Hh-stimulated = 100%); higher = more Smo activation sensor fluorescence
Details: compound concentration: 2 uM, 24 h
[1] = stimulation: Hh conditioned medium (+Hh)
[2] = stimulation: mock conditioned medium (-Hh)
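Note: flow cytometry read-out as median GFP intensity of gated cells, compounds added 30 min before Hh-conditioned or mock medium, mock-treated cells serving as unstimulated baseline.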

Compound | normalized SmoIP GFP fluorescence [1] [%] | normalized SmoIP GFP fluorescence [2] [%]
COc1ccc(CCc2nc3cc(-c4c(C)noc4C)ccc3n2C[C@H](C)N2CCOCC2)cc1Cl | 144 | 2.75
COc1cc2c(N3CCN(C(=O)Nc4ccc(OC(C)C)cc4)CC3)ncnc2cc1OCCCN1CCCCC1 [Tandutinib-(MLN518)] | 99.7 | 1.89
CC1(C)Cc2c(-c3ccccc3)c(-c3ccc(Cl)cc3)c(CC(=O)O)n2C1 [licofelone] | 121 | -11.2
CC(C)C[C@H](NC(=O)CNC(=O)c1cc(Cl)ccc1Cl)B(O)O | 82.1 | 26
C#C[C@]1(OC(C)=O)CC[C@H]2[C@@H]3CCC4=C[C@@H](OC(C)=O)CC[C@@H]4[C@H]3CC[C@@]21C [ethynodiol-diacetate] | 100 | -1.63
Cn1cncc1[C@@](N)(c1ccc(Cl)cc1)c1ccc2c(c1)c(-c1cccc(Cl)c1)cc(=O)n2C | 141 | 43.9
O=C(O)c1cccc(-c2noc(-c3ccccc3F)n2)c1 | 116 | -0.662
Cc1ccc(S(=O)(=O)c2ccc([N+](=O)[O-])o2)cc1 | 144 | 21.3
O=C(Nc1ccccc1-c1cn2c(CN3CCNCC3)csc2n1)c1cnc2ccccc2n1 | 107 | 1.57
COc1cc(N2CCC(N3CCN(C)CC3)CC2)ccc1Nc1ncc(Cl)c(Nc2ccccc2S(=O)(=O)C(C)C)n1 | 109 | 10.2
COc1ccccc1N1CCN(CCN(C(=O)C2CCCCC2)c2ccccn2)CC1 | 125 | 7.01
O=S(=O)(c1ccccc1)N(CC(F)(F)F)c1ccc(C(O)(C(F)(F)F)C(F)(F)F)cc1 | 104 | -1.85
COC(=O)[C@H](c1ccccc1Cl)N1CCc2sccc2C1 [Clopidogrel-bisulfate] | 113 | 2.97
Cc1c(Cl)cccc1Nc1ccccc1C(=O)O [tolfenamic-acid] | 88.3 | -15.3
CCc1ccc(/C=C2/SC(=S)NC2=O)cc1 | 105 | -1.63
O=C(c1cncc(Br)c1)N1CCC(N2CCCC2)CC1 | 98.8 | 1.35
COc1cc(F)c(C(C)C)cc1-c1ccc(C(F)(F)F)cc1CN1C(=O)O[C@H](c2cc(C(F)(F)F)cc(C(F)(F)F)c2)[C@@H]1C [anacetrapib-mk-0859] | 146 | -8.59
Cc1nc(Nc2ncc(C(=O)Nc3c(C)cccc3Cl)s2)cc(N2CCN(CCO)CC2)n1 [Dasatinib] | 126 | -3.93
Cc1c(Cn2c(C)nc3c(C(=O)O)cc(N4CCOCC4)cc32)cccc1C(F)(F)F | 108 | 0.966
Cc1ccc2nc(NCCN)c3ncc(C)n3c2c1 | 137 | -9.4
Cc1csc(-c2nnc(Nc3ccc(Oc4ncccc4-c4ccnc(N)n4)cc3)c3ccccc23)c1 | 102 | -0.747
CNCc1ccc(-c2[nH]c3cc(F)cc4c3c2CCNC4=O)cc1 | 115 | 0.489
CCN(CC)CCCC(C)Nc1nc(C)cc(Nc2ccc3nc(C)cc(N)c3c2)n1 (stereo not drawn) | 112 | -4.53
COc1ccc(-c2oc3c(CC=C(C)C)c(O[C@@H]4O[C@H](CO)[C@@H](O)[C@H](O)[C@H]4O)cc(O)c3c(=O)c2O[C@@H]2O[C@@H](C)[C@H](O)[C@@H](O)[C@H]2O)cc1 [Icariin] | 92.7 | -3.27
CCOC(=O)[C@H](CCc1ccccc1)N[C@@H](C)C(=O)N1[C@@H](C(=O)O)C[C@@H]2CCC[C@@H]21 [Ramipril(Altace)] | 137 | -16.3

Compound | normalized SmoIP GFP fluorescence [1] [%] | normalized SmoIP GFP fluorescence [2] [%]
CNC(=O)c1ccc(-c2cnc3ncc(Cc4ccc5ncccc5c4)n3n2)cc1F | 107 | -1.34
Nc1nccc2c1ncn2[C@@H]1C=C(CO)[C@@H](O)[C@H]1O [3-deazaneplanocin-a-dznep] | 142 | 0.702
O=C(O)/C=C/c1ccc(Cn2ccnc2)cc1 [Ozagrel] | 116 | -2.46
CCCCCCCCc1ccc(CCC(N)(CO)CO)cc1 | 107 | -0.0369
Cc1cccc(-c2[nH]c(C(C)(C)C)nc2-c2ccc3c(c2)OCO3)n1 | 133 | -6.97
Cc1ccc(Sc2ccccc2N2CCNCC2)c(C)c1 | 169 | -11.4
Oc1ccc([C@H]2COc3cc(O)ccc3C2)cc1 [equol] | 107 | -3.9
Cc1ccc(C(=O)c2cc(O)c(O)c([N+](=O)[O-])c2)cc1 [tolcapone] | 108 | -2.48
CC(=O)S[C@@H]1CC2=CC(=O)CC[C@]2(C)[C@H]2CC[C@@]3(C)[C@@H](CC[C@@]34CCC(=O)O4)[C@H]12 [spironolactone] | 102 | -4.58
COc1ccc2cccc(CCNC(C)=O)c2c1 [Agomelatine] | 102 | 5.66
COc1ccccc1OCCNCC(O)COc1cccc2[nH]c3ccccc3c12 (stereo not drawn) [carvedilol] | 118 | -7.78
O=C1NC(=O)/C(=C/c2ccc(-c3ccc(F)cc3O)o2)S1 | 99.3 | 0.588
O=C(c1ccc(Nc2nccc(-c3cc4ccccc4s3)n2)cc1)N1CCC(N2CCCC2)CC1 | 106 | 1.1
C=C[C@@]1(C)CC(=O)[C@]2(O)[C@@]3(C)[C@@H](O)CCC(C)(C)[C@@H]3[C@H](O)[C@H](OC(C)=O)[C@@]2(C)O1 [forskolin] | 137 | -10
C[N+]1(C)[C@@H]2C[C@@H](OC(=O)C(O)(c3cccs3)c3cccs3)C[C@H]1[C@@H]1O[C@@H]12 [Tiotropium-Bromide-hydrate] | 114 | 0.334
CN[C@H]1CC[C@@H](c2ccc(Cl)c(Cl)c2)c2ccccc21 [sertraline-hcl] | 108 | 2.46
CC1(C)CC(=O)c2c(C(F)(F)F)nn(-c3ccc(C(N)=O)c(N[C@H]4CC[C@H](OC(=O)CN)CC4)c3)c2C1 | 233 | 83.8
CC1=C(C(=O)OC2CCCCC2)C(c2ccc([N+](=O)[O-])cc2)C2=C(CC(C)(C)CC2=O)N1 (stereo not drawn) | 117 | 4.26
COc1cc(OC)c(/C=C/S(=O)(=O)Cc2ccc(OC)c(NCC(=O)O)c2)c(OC)c1 | 79.7 | -1.34
Cc1cccc(Nc2cc(Cl)nc(SCC(=O)O)n2)c1C | 93.8 | -14.3
CC(=O)Nc1nc2c(Oc3cc(-c4ccc(C(F)(F)F)cc4)ncn3)cccc2s1 | 111 | -4.7
C=CC(=O)Nc1ccc2ncnc(Nc3cccc(Br)c3)c2c1 | 125 | -0.662
CC(=O)[C@H]1CC[C@H]2[C@@H]3CC=C4C[C@@H](O)CC[C@]4(C)[C@H]3CC[C@]12C [pregnenolone] | 116 | 8.09
COc1ccc(C(=O)Nc2sc3c(c2C(N)=O)CCCC3)cc1OC | 128 | -9.85
CN(C)C/C=C/C(=O)Nc1cc2c(Nc3ccc(F)c(Cl)c3)ncnc2cc1O[C@H]1CCOC1 | 121 | 7.92

Compound | normalized SmoIP GFP fluorescence [1] [%] | normalized SmoIP GFP fluorescence [2] [%]
CS(=O)(=O)c1cccc(CNc2nc(Nc3ccc4c(c3)CCC(=O)N4)ncc2C(F)(F)F)c1 | 209 | 71.5
CCCS(=O)(=O)Nc1ccc(F)c(C(=O)c2c[nH]c3ncc(-c4ccc(Cl)cc4)cc23)c1F | 91.2 | 3.72
Cc1c(-c2ccccc2)oc2c(C(=O)OCCN3CCCCC3)cccc2c1=O [flavoxate-hcl] | 106 | 0.474
Cn1cc(-c2ccc3nnc(Sc4ccc5ncccc5c4)n3n2)cn1 | 96.1 | -1.88
COc1ccc(-c2ccc3c(N4CCOCC4)nc(N4C[C@@H](C)O[C@@H](C)C4)nc3n2)cc1CO | 62.1 | -12.5
O=C(NCc1ccccc1)c1csc(Nc2ccncn2)n1 [Thiazovivin] | 72.7 | -11.6
CC(C)(C)c1cc(C(C)(C)C)c(NC(=O)c2c[nH]c3ccccc3c2=O)cc1O | -31.6 | 7.39
CC1(COc2ccc3c(c2)ncn3-c2ccc3cccc(N4CCC(N)CC4)c3n2)COC1 | 260 | 77.9
O=C1NC(=O)/C(=C/c2cccc(C(F)(F)F)c2)S1 | 107 | -9.04
CCc1cncnc1N1CCN(Cc2nc3ccc(C(F)(F)F)cc3[nH]2)CC1 | 121 | 0.966
CNC(=O)c1ccccc1Nc1nc(Nc2ccc(N3CCOCC3)cc2OC)ncc1Cl | 163 | 22.3
CC(=O)OCC(=O)NCCCOc1cccc(CN2CCCCC2)c1 [roxatidine-acetate-hcl] | 142 | -6.97
COc1ccc(COc2cc3oc(=O)c4cc(C(C)O)ccc4c3cc2OC)cc1 (stereo not drawn) [Palomid-529-P529] | 134 | -15.8
C#Cc1cccc(Nc2ncnc3cc4c(cc23)OCCOCCOCCO4)c1 [icotinib] | 93.3 | -1.63
CCCCOc1c(C(=O)c2c(F)cc(C)cc2F)c[nH]c2nncc1-2 | 138 | -11.7
CNC(=O)c1ccccc1Sc1ccc2c(/C=C/c3ccccn3)n[nH]c2c1 [Axitinib] | 142 | 28.7
CS(=O)(=O)Nc1ccc([N+](=O)[O-])cc1Oc1ccccc1 [nimesulide] | 109 | -4.35
COc1cc2nc(N(C)CCCNC(=O)C3CCCO3)nc(N)c2cc1OC (stereo not drawn) [Alfuzosin-hydrochloride] | 101 | -2.42
CCCC(C)NC(=O)c1ccc(Cl)c(Cl)c1 (stereo not drawn) | 95.2 | -4.7
Cc1ccc(C(=O)N(CCCN)[C@@H](c2oc3cc(Cl)ccc3c(=O)c2Cc2ccccc2)C(C)C)cc1 | 141 | 2.05
NCC(=O)Nc1ccc(-n2nc(C(F)(F)F)cc2-c2ccc3c(ccc4ccccc43)c2)cc1 | 100 | 0.812
C[C@H](NC(=O)[C@@H](O)c1cc(F)cc(F)c1)C(=O)N[C@@H]1C(=O)N(C)c2ccccc2-c2ccccc21 | 145 | 9.98
CC(=O)N1CCN(c2ccc(OCC3COC(Cn4ccnc4)(c4ccc(Cl)cc4Cl)O3)cc2)CC1 (stereo not drawn) [Ketoconazole] | 109 | 2.64
COc1ccccc1Oc1c(NS(=O)(=O)c2ccc(C(C)(C)C)cc2)nc(-c2ncccn2)nc1OCCO [bosentan-hydrate] | 109 | -1.63
